This note sets out measurements from PubChem BioAssay AID1347056 (Sanford-Burnham Center for Chemical Genomics, 2019).

In general, inhibition refers to the drop in the measured response relative to a control, in per cent.

Several values for one entry are separate records, joined by “and”; a condition that tells them apart may be missing. Equal entries are not always repeated. Among all 360,000 compounds or so, about 3,600 (1%) were called active. Shown is part of a subset that was picked to be rich in actives. Values without a mark were called inactive.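 The calls were made as follows: active = compounds whose plate-normalised and pattern-corrected inhibition of the luciferase reporter signal at the single screening dose is 50% or more; inactive = the rest.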

The nature of this experiment: TROY pathway blockers in reporter cells – Q293 LMP1-TROYcd cells, NF-kB luciferase, uHTS, primary screen (AID 1347056). The following applies: 4 h, at 10 µM, hits give high values.
As to `CCC1(C)NC(=O)N(CC(=O)N2CCN(c3cccc(Cl)c3)CC2)C1=O` (configuration not stated), the inhibition was -0.65%.

Regarding `COc1c(C)cc(C(=O)C2CCCN(S(=O)(=O)c3c(C)noc3C)C2)cc1C` (configuration not stated), the inhibition is 50.3% (active).

As to `CC(=O)c1cc2c(cc1NC(=O)Cn1nc(-c3ccc(F)cc3)ccc1=O)OCO2`, the inhibition was -13.6%.

As for `Cc1cc(OCc2ccc(C(=O)Nc3ccc(C(=O)O)cc3)o2)ccc1Cl`, the inhibition was -33.7%.

With `CCOC(=O)c1c(C)[nH]c(C)c1C(=O)CSc1nc(N)cc(N)n1`, the inhibition is 4.52%.

With `OC[C@@H]1CN(Cc2ccc(-c3ccccc3)cc2)C[C@H](n2cnc3c(NC4CCCC4)ncnc32)O1`, the inhibition was 52.3% (active).

On to `COCCOC(=O)c1c(C)oc2cc(Br)c(OCC(N)=O)cc12`, for which the inhibition is 9.46%.

`O=C(Nc1sc2c(c1-c1nc3ccccc3[nH]1)CCCC2)C1CC1`: the inhibition is -11.2%.

In the case of `CCN(CCCNC(=O)c1ccc2c(c1)NC(=O)CN2C)c1cccc(C)c1`, the inhibition was 71.7% (active).

As to `COc1ccc(C(=O)NC2CCCc3c2cnn3-c2cccc(C)c2C)c(OC)n1` (configuration not stated), the inhibition is 55.4% (active).

Turning to `CC1(C)SC2C(NC(=O)COc3ccccc3)C(=O)N2C1C(=O)O` (configuration not stated), the inhibition is -1.14% and 4.62%.

In the case of `Cc1cc(OC(=O)c2ccc(OC(C)C)cc2)c([N+](=O)[O-])c(=O)[nH]1`, the inhibition is -22.1%.

In the case of `CC1O[C@@H](OC2C(O)C(C)O[C@H](OC(=O)[C@]34CCC(C)(C)C[C@H]3C3=CCC5[C@@]6(C)CC(O)C(O[C@@H]7OC(CO)C(O)[C@@H](O)[C@@H]7O)[C@@](C)(C(=O)O)C6CC[C@@]5(C)[C@]3(CO)CC4)C2O[C@H]2OC(C)[C@@H](O[C@@H]3OCC(O[C@@H]4OC(CO)C(O)[C@H](O)C4O)[C@@H](O)[C@@H]3O)[C@H](O)C2O)C(O)C(O)C1O` (some centres not stated), the inhibition is 5%.

Turning to `CC(C)NC(=O)N1Cc2cc(C(=O)NCC(F)(F)F)nc(-c3cccc(-c4cc5ccccc5o4)c3)c2[C@@H]1CCO`, the inhibition is 9.45%.

Take `C/C(=N\NC(=O)c1ccc(NS(=O)(=O)c2cccs2)cc1)c1ccc2ccccc2c1`: the inhibition is -29.3%.

For the compound `COc1cccc2[nH]c(C(=O)NCCc3ccccc3)cc12`, the inhibition is -24.7%.

Turning to `C=CC[n+]1c(-c2ccc(C)cc2)csc1NNC(=O)Nc1ccccc1`, the inhibition is 25.5%.

`Cc1ccc(CN(Cc2cccnc2)C(=S)Nc2cc(Cl)ccc2C)cc1`: the inhibition is -0.68%.

For the compound `COC(=O)[C@@H]1C[C@H]2CC[C@H](O)C[C@H]2N1Cc1ccc(N2CCN(C)CC2)cc1`, the inhibition is 4.5%.

Turning to `COCc1cc(C)nc(Nc2cc(C)ccc2C)c1C#N`, the inhibition is 0.76%.

For `O=C(N/N=C/c1ccc(OC(=O)c2ccccc2Cl)cc1)c1ccc(O)cc1`, the inhibition is 54.5% (active).

In the case of `Cc1ccc(Cc2c(-c3ccc(Cl)cc3)nc3c4ccccc4ccn23)cc1`, the inhibition is 4.34%.

Regarding `Cc1ccc(S(=O)(=O)Oc2ccc(/C=N/NC(=O)c3c(Cl)cnn3C)cc2)cc1`, the inhibition was -1.06%.

Consider `CCOc1ccc(NS(=O)(=O)c2ccc(Cl)c(C(=O)N(C)Cc3cccnc3)c2)cc1`, for which the inhibition was -2.69%.

Regarding `Cc1ccc(-c2cc(N)on2)cc1`, the inhibition is -41.2%.

`Cc1c(NC(=O)CCC2CCCCC2)cc(C(=O)N2CCOCC2)cc1[N+](=O)[O-]`: the inhibition is 12.1%.

On to `Cc1ccc(C)c(C(=O)COC(=O)Cn2[nH]c(=O)c3ccccc3c2=O)c1`, for which the inhibition was -0.89%.

In the case of `Cc1ccc2occ(/C=N/NC(=O)c3ccccc3C)c(=O)c2c1`, the inhibition was 57.9% (active).

`O=C(NC1CC1)c1ccc(-c2ccccc2)cc1`: the inhibition was -40.9%.

As for `CC(=O)Nc1ccc(S(=O)(=O)N2CCC(N(C)CCC(C)C)CC2)cc1`, the inhibition was 15.7%.

For the compound `CC1(C)C/C(=C(/C#N)C(N)=O)CCO1`, the inhibition is -13.2%.

For the compound `CCCNC(=O)c1c(Cl)cnn1-c1ccc(C)cc1`, the inhibition was -51.1%.

With `Cc1ccc(NC(=O)Nc2ccc3oc(C)nc3c2)cc1`, the inhibition was -27.6%.

Consider `CC1=CC=CN2C1=NC(=O)CC2(C)C(=O)N(CC(=O)NC1CCCC1)c1ccccc1C` (configuration not stated), for which the inhibition is 6.68%.

Turning to `COCCN1C(=O)c2oc3c(C)cc(C)cc3c(=O)c2C1c1cccc(O)c1` (configuration not stated), the inhibition is 1.51%.

For `CN1CCN(S(=O)(=O)c2cccc(C(=O)Nc3sccc3C#N)c2)CC1`, the inhibition was -0.51%.

As to `O=C(C1CCCN(S(=O)(=O)c2ccccc2)C1)N1CCN(c2ccc(F)cc2)CC1` (configuration not stated), the inhibition is 3.28%.

As to `NC(=O)C1CCN(C(=O)COc2ccc3c4c(c(=O)oc3c2)CCC4)CC1`, the inhibition was -10.9%.

Regarding `C/C(=N\NC(=O)Cc1ccccc1[N+](=O)[O-])c1cccnc1`, the inhibition was -4.21%.

On to `Cc1ccc(NC(=O)C2CCCN(S(=O)(=O)c3c(C)noc3C)C2)c(C)c1` (configuration not stated), for which the inhibition was -7.46%.

Regarding `CCOC(=O)C1(S(=O)(=O)c2ccc(Cl)cc2)CCN(Cc2ccccc2)CC1`, the inhibition was -14.2%.

With `O=C(c1ccc2c(c1)N(Cc1ccc(F)cc1)C(=O)c1ccccc1S2(=O)=O)N1CCN(c2ccccn2)CC1`, the inhibition is 11.9%.

`Cc1cccc(OC(C)C(=O)N2CCc3ccccc3C2)c1` (configuration not stated): the inhibition is -6.07%.

Turning to `C=CCSc1nc2c(c(=O)[nH]1)C(C(C)C)C(C#N)=C(N)O2` (configuration not stated), the inhibition is 9.46%.

Regarding `FC(F)(F)COc1nc(N2CCCCC2)nc(N2CCNCC2)n1`, the inhibition is -47.4%.

Consider `Cc1cc(S(=O)(=O)NC2CCCCC2)ccc1OCC(=O)NCc1cccnc1`, for which the inhibition was -5.71%.

In the case of `Cc1ccc(NC(=O)Cc2nnc(SCC(=O)Nc3nncs3)n2C)cc1`, the inhibition was -1.88%.

`CC(=O)c1c(C)[nH]c(C(=O)OCC(=O)Nc2c(C)cccc2C)c1C`: the inhibition was 14.6%.

Turning to `COCCn1c(C)cc(C2=NNC(=Nc3ccc(F)cc3)SC2)c1C`, the inhibition is 56.7% (active).

For the compound `CCc1c(O)cc2n(c1=O)-c1ccccc1C2(C)C`, the inhibition was 4.14%.

On to `COc1cccc(CNc2nc(NCc3cccs3)nc3ccsc23)c1`, for which the inhibition was 57.2% (active).

Turning to `COC(=O)[C@H](Cc1ccccc1)NC(=O)[C@@H]1C[C@H]1[C@@H](NC(=O)OCc1ccccc1)c1ccccc1`, the inhibition was 5.51%.

As for `CC(=O)Nc1ccc(NC(=O)C(C)OC(=O)c2ccccc2C(=O)c2ccc(Cl)c([N+](=O)[O-])c2)cc1` (configuration not stated), the inhibition was 51% (active).

On to `CC(=NC1CCN(Cc2ccccc2)CC1)c1c(O)[nH]c(=O)[nH]c1=O`, for which the inhibition was 26.3%.

Turning to `C/C(CC(=O)NC(C)(C)C)=N\NC(=O)c1ccco1`, the inhibition was -29.8%.

As to `CCCCC[C@H]1CN(C2CCCCC2)C(=O)[C@@H]1CC(=O)NCc1ccc(OC)cc1`, the inhibition is 14.9%.

For the compound `Cc1cc(C(=O)COC(=O)CNC(=O)c2ccc(F)cc2)c(C)n1Cc1ccco1`, the inhibition is 71.1% (active).
